From PubChem
HP1b binding inh: HTS for Inhibitors of HP1-beta Chromodomain Interactions with Methylated Histone Tails | AlphaScreen HP1-beta / biotin-H3K9me3 peptide binding | Potency, µM (titrated, usually from 114 µM), for the others: top-dose activity change, negative = inhibition, most hits filed as inhibitors | actives 0.56% (n = 390,000) | AID 540317, 2011; note: nearly all actives have a fitted effect of over 70% in size
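Compound inhibition of the preformed complex between 50 nM HP1-beta and 50 nM biotinylated H3K9me3 peptide was read by AlphaScreen. Buffer was PBS pH 7.4 with 0.01% Tween-20. Incubations ran 30 min at room temperature, with 10 ug/mL donor/acceptor beads.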
PLK1 PBD inh: qHTS for Inhibitors of PLK1-PDB (polo-like kinase 1 - polo-box domain): Primary Screen | Serine/threonine-protein kinase PLK1 (Homo sapiens), P53350 | Potency, µM, inactives show max response, negative = inhibition, most hits filed as inhibitors | actives 2.8% (n = 360,000) | Plk1 PBD binding of FITC phosphopeptide, fluorescence polarization; note: series mostly up to about 57 µM; % is set by controls: 0 for no effect and ±100 for the full control effect; nearly all actives have a fitted effect of over 65% in size
BAZ2B inh: qHTS Assay for Inhibitors of BAZ2B; Bromodomain adjacent to zinc finger domain protein 2B (Homo sapiens), Q9UIF8; AlphaScreen BAZ2B-H3K14Ac peptide displacement; Potency, µM (series often up to 114 µM), inactives show top-dose activity change, negative = inhibition, actives largely listed as inhibitors; actives 4.4% (n = 360,000); AID 504333, 2011; note: % is set by controls: 0 for no effect and ±100 for the full control effect; nearly all actives have a fitted effect of over 60% in size
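BAZ2B (50 nM) with biotin-H3(5-23)K14Ac peptide (50 nM) in PBS pH 7.4, 0.01% Tween-20, preformed 30 min, then compound 30 min at room temperature; top concentration 110uM. AlphaScreen streptavidin donor/nickel chelate acceptor beads (10 ug/mL final), 20 min dark, signal read.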
12-LOX inh: Primary qHTS assay for inhibitors of human arachidonate 12S-lipoxygenase (ALOX12): Round 2; Polyunsaturated fatty acid lipoxygenase ALOX12 (Homo sapiens), P18054; purified 12hLO, xylenol orange hydroperoxide absorbance; Potency, µM (series often up to 108 µM), without a hit: top-dose activity change, negative = inhibition, actives largely listed as inhibitors; actives 1.1% (n = 580,000); AID 1671190, 2021; note: % is set by controls: 0 for no effect and ±100 for the full control effect
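Hydroperoxide product was detected by ferrous iron/xylenol orange as the 573 to 405 nm absorbance ratio. Arachidonic acid at 40 uM (final) was turned over for 30 min at room temperature by 150 nM human 12hLO, pH 7.0 Hepes buffer, after 15 min compound preincubation.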
JMJD2A Tudor inh: qHTS Assay for Inhibitors of JMJD2A-Tudor Domain; Lysine-specific demethylase 4A (Homo sapiens), O75164; actives 4.4% (n = 390,000); Potency, µM (top dose mostly 114 µM), for inactives: at the highest dose activity change, negative = inhibition, actives largely listed as inhibitors; AlphaScreen JMJD2A-Tudor / H3K4me3 peptide binding; note: % is set by controls: 0 for no effect and ±100 for the full control effect; nearly all actives have a fitted effect of over 50% in size
Target sequence (O75164 whole entry, looked up, the tested form may be a part): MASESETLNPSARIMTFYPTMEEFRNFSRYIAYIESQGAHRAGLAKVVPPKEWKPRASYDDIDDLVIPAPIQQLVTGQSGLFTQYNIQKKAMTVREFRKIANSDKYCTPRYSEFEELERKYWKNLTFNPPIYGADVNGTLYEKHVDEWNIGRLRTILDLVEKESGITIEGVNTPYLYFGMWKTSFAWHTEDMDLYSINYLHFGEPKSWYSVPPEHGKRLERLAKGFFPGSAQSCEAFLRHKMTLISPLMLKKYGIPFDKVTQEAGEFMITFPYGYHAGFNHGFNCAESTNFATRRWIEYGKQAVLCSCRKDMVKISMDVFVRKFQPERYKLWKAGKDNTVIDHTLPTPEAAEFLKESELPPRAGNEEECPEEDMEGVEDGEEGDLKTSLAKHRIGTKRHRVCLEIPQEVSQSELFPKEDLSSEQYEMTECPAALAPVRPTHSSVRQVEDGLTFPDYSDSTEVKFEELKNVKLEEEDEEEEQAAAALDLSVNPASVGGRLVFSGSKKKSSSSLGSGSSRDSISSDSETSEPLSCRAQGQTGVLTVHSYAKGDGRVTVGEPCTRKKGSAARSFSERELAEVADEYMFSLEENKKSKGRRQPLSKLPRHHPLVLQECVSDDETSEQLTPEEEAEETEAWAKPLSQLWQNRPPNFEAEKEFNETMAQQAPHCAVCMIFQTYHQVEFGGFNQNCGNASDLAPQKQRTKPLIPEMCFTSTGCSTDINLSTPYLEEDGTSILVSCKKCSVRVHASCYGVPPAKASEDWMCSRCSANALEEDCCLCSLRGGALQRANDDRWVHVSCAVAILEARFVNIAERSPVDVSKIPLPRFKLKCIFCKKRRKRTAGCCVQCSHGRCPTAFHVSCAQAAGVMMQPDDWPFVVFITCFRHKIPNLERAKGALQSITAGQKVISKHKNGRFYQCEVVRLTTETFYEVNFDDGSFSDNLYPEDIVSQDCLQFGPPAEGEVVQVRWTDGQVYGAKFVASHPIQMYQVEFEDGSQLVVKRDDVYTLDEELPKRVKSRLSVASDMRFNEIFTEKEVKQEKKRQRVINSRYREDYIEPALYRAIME
G9a inh: qHTS Assay for Inhibitors of Histone Lysine Methyltransferase G9a. Histone-lysine N-methyltransferase EHMT2 (Homo sapiens), Q96KQ7. G9a H3K9 monomethylation, AlphaScreen, 2 h. Potency, µM (titrated, usually from 102 µM), for inactives: top-dose activity, negative = inhibition, hits mostly inhibitors. actives 8.8% (n = 350,000); note: % is set by controls: 0 for no effect and ±100 for the full control effect; nearly all actives have a fitted effect of over 75% in size
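Step 1: enzyme (final 20 nM) with compound, 15 min RT. Step 2: substrate peptide 500 nM and SAM 20 uM, 2 h RT. Step 3: anti-H3K9me1 antibody and AlphaScreen beads, 10 min, then plate read.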
An asterisk follows results filed as active; ! = repeats disagree; [ ] = dose if it differs, or a comment. Hits are enriched below; roughly 9% of the tested compounds scored in any of these assays. Calls come from the whole dose curve; as a rule, active = well fitted curve in the direction sought with a large enough effect; inconclusive = small, poorly fitted or top-dose-only effect, or another doubt; inactive = no such curve, though single readings can be large; an effect the other way counts as inactive or inconclusive. Potency is the fitted concentration of half-maximal effect.

Nc1cccc(N=Cc2c(O)n(Cc3ccc(F)cc3)c(=O)[nH]c2=O)c1 was read as HP1b binding inh 7%, PLK1 PBD inh -2%, BAZ2B inh 1%, 12-LOX inh 10%, JMJD2A Tudor inh -17% and G9a inh 13µM*.
Screening Cc1ccc(N2C(=O)NC(=O)/C(=C/c3cnc(-c4ccccc4)nc3)C2=O)cc1C returned HP1b binding inh -16%, PLK1 PBD inh 4.2µM*, BAZ2B inh -2%, 12-LOX inh inconclusive, JMJD2A Tudor inh 79µM* and G9a inh 10µM*.
O=C(N/N=C/c1c(O)n(CCc2ccc(F)cc2)c(=O)[nH]c1=O)c1ccccc1 was read as HP1b binding inh 53%, PLK1 PBD inh -5%, BAZ2B inh -25%, 12-LOX inh -12%, JMJD2A Tudor inh inconclusive and G9a inh -38%.
Screening O=Cc1ccc(O)c(O)c1 returned HP1b binding inh 28%, PLK1 PBD inh -4%, BAZ2B inh 56µM*, 12-LOX inh inconclusive, JMJD2A Tudor inh 22µM* and G9a inh inconclusive.
`COc1cccc(CNCCc2ccc(F)cc2)c1` gave HP1b binding inh 4%, PLK1 PBD inh -3%, BAZ2B inh 40µM*, 12-LOX inh 0%, JMJD2A Tudor inh inconclusive and G9a inh -19%.
`CC12CC[C@H]3[C@@H](CCC4(O)C[C@H](O)CCC34/C=N/NC(=O)c3ccccc3F)C1(O)CCC2C1=CC(=O)OC1` (stereo partly specified) gave HP1b binding inh 46%, PLK1 PBD inh 3%, BAZ2B inh -1%, 12-LOX inh -22% and JMJD2A Tudor inh -7%.
For CC1CCN(CC#CCOc2ccc(Cl)cc2)CC1 the results were HP1b binding inh inconclusive, PLK1 PBD inh -2%, BAZ2B inh 50µM*, 12-LOX inh inconclusive, JMJD2A Tudor inh 35µM* and G9a inh 19%[0.501 µM].
`COc1ccccc1N(CC(=O)NC1CCCCC1)C(=O)c1cnn(C(C)C)c1` gave HP1b binding inh 7%, PLK1 PBD inh -10%, BAZ2B inh 9%, 12-LOX inh 9%, JMJD2A Tudor inh -7% and G9a inh -34%[59 µM].
For COc1ccc(C=C2C(=O)NC(=S)NC2=O)cc1OC the results were HP1b binding inh inconclusive, PLK1 PBD inh 21µM*, 12-LOX inh inconclusive and JMJD2A Tudor inh 22µM*.
For O=c1[nH]c(=O)n(C2CCCCC2)c(O)c1C=Nc1ccc(N2CCOCC2)cc1 the results were HP1b binding inh 25%, PLK1 PBD inh 0%, BAZ2B inh -3%, 12-LOX inh 0%, JMJD2A Tudor inh -8% and G9a inh inconclusive.
For C[C@H](CCC(=O)O)[C@H]1CC[C@H]2[C@@H]3CC[C@@H]4C[C@H](O)CC[C@]4(C)[C@H]3CC[C@]12C the results were HP1b binding inh 19%, PLK1 PBD inh 21µM*, BAZ2B inh 9%, 12-LOX inh 36%, JMJD2A Tudor inh inconclusive and G9a inh 8%[12.7 µM].
For C=CCn1c(O)c(/C=C2/C=CC=N2)c(=O)[nH]c1=O the results were HP1b binding inh 17%, PLK1 PBD inh inconclusive, BAZ2B inh 1%, 12-LOX inh inconclusive, JMJD2A Tudor inh -19% and G9a inh 6%[59 µM].
`Cc1ccccc1-n1nc(C)c2c1NC(=O)CSC2c1ccccc1C(F)(F)F` (stereo unspecified) gave HP1b binding inh 29%, BAZ2B inh -2%, 12-LOX inh inconclusive, JMJD2A Tudor inh -2% and G9a inh -11%[59 µM].
`O=C(Cc1ccccc1)N1CCN(CCCc2ccccc2)CC1` gave HP1b binding inh inconclusive, PLK1 PBD inh 3%, BAZ2B inh 56µM*, 12-LOX inh 0.89µM*, JMJD2A Tudor inh 0.32µM* and G9a inh inconclusive.
Screening C[n+]1c(-c2ccccc2)cc(-c2ccc(O)cc2)cc1-c1ccccc1 returned HP1b binding inh 33%, PLK1 PBD inh 5%, BAZ2B inh -17%, 12-LOX inh 7%, JMJD2A Tudor inh -6% and G9a inh 6%.
Screening Cn1c(O)c(C=NCCN2CCN(C(=O)Nc3ccccc3)CC2)c(=O)n(C)c1=O returned HP1b binding inh 27%, PLK1 PBD inh -5%, BAZ2B inh -1%, 12-LOX inh 291% and JMJD2A Tudor inh -7%.
CC(=O)OC1N=C(c2ccccc2)c2cc(Br)ccc2NC1=O (stereo unspecified) was read as HP1b binding inh 20%, PLK1 PBD inh 0%, BAZ2B inh 2%, 12-LOX inh 17%, JMJD2A Tudor inh -15% and G9a inh 21%[0.501 µM].
Screening Cc1nc(-c2cccc(CN(C)C(=O)Oc3ccc([N+](=O)[O-])cc3)c2)no1 returned PLK1 PBD inh -14% and 12-LOX inh -19%.
`CN1C(=O)C(=Cc2ccccc2OCc2ccccc2Cl)C(=O)N(C)C1=O` gave HP1b binding inh 101%, PLK1 PBD inh 3µM*, BAZ2B inh 51%, 12-LOX inh inconclusive, JMJD2A Tudor inh 96% and G9a inh 30%[59 µM].
For O=C(NC1CCCCC1)[C@H]1CN2CC[C@H]1C[C@@H]2Cn1cc(C2(O)CCCCC2)nn1 the results were 12-LOX inh 1%[176 µM].
`CN1C(=O)C(=Cc2ccccc2OCc2ccc(C(=O)O)cc2)C(=O)N(C)C1=O` gave HP1b binding inh 36%, PLK1 PBD inh 12µM*, BAZ2B inh 2%, 12-LOX inh -17%, JMJD2A Tudor inh -11% and G9a inh inconclusive.
COc1ccc(OCC(=O)N2CCN(C(C)C)CC2)cc1 was read as HP1b binding inh inconclusive, PLK1 PBD inh -5%, BAZ2B inh 56µM*, 12-LOX inh -14%, JMJD2A Tudor inh 1.4µM* and G9a inh 10µM*.
For COc1ccc(NS(=O)(=O)c2ccc(OCC(=O)N3CCN(C)CC3)cc2)cc1Cl the results were HP1b binding inh 57%, PLK1 PBD inh 0%, BAZ2B inh -19%, 12-LOX inh 1%, JMJD2A Tudor inh -4% and G9a inh 79µM*.
`CNC(C(=O)c1ccccc1)C(OC)c1cccc([N+](=O)[O-])c1` (stereo unspecified) gave HP1b binding inh 40%, PLK1 PBD inh -15%, BAZ2B inh -4%, 12-LOX inh -3%, JMJD2A Tudor inh -12% and G9a inh 56µM*.
Fc1ccc(NC2=NCCS2)cc1Cl was read as HP1b binding inh 23%, PLK1 PBD inh -7%, BAZ2B inh 1%, 12-LOX inh 15%, JMJD2A Tudor inh -10%[57.1 µM] and G9a inh 6%[12.7 µM].
CCOc1ccc(-n2c(-c3cccs3)nc3ccccc3c2=O)cc1 was read as HP1b binding inh 37%, PLK1 PBD inh -4%, BAZ2B inh 2%, 12-LOX inh -21%, JMJD2A Tudor inh -8% and G9a inh 10%[0.501 µM].
